Experimental data taken from PubChem BioAssay AID434961 (Broad Institute, 2010).
Hit rate of the full screen: of about 7,700 compounds, about 15 (0.2%) were called active. About 6% were inconclusive and are not listed.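 Rule for the calls: active = more than half of replicate wells with inhibition above about 18% (limit read from the data, passing the limit was not always enough); inconclusive = exactly half of replicate wells above that limit; inactive = fewer than half of replicates above it.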 Many of the other results were omitted from the sample, so actives are more common in it than they were.

These compounds were tested against Regulator of chromosome condensation (Homo sapiens) + GTP-binding nuclear protein Ran (Homo sapiens) + Importin subunit beta-1 (Homo sapiens) (UniProt P18754+P62826+Q14974) (assay: inhibitors of Ran–importin-beta complex formation, primary screen, biochemical, CFP-Ran/YFP-importin-beta FRET, RCC1, cell-free (AID 434961;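 note: 0% = DMSO wells and 100% inhibition = RanGDP control wells on each plate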)). Conditions: active compounds read high, concentration not given here.

inhibition, inactive:
C[C@@H]1CCCCO[C@H](CN(C)C)[C@@H](C)CN([C@H](C)CO)C(=O)c2cc(NC(=O)Cc3ccccc3)ccc2O1 -1.13%
C[C@H](CO)N1C[C@H](C)[C@H](CN(C)CC2CC2)Oc2ccc(NC(=O)Nc3ccc4c(c3)OCO4)cc2CC1=O -0.0887%
C[C@H](CO)N1C[C@H](C)[C@H](CN(C)S(=O)(=O)c2cccs2)Oc2c(NC(=O)Nc3ccc(C(F)(F)F)cc3)cccc2C1=O 3.84%
C[C@@H]1CN([C@H](C)CO)C(=O)c2cc(NS(=O)(=O)c3ccccc3)ccc2O[C@@H](C)CCCCO[C@@H]1CN(C)Cc1ccc2c(c1)OCO2 -2.27%
COc1ccc(CN(C)C[C@H]2Oc3c(NC(=O)Nc4c(C)noc4C)cccc3C(=O)N([C@H](C)CO)C[C@@H]2C)cc1 0.675%
Cc1noc(C)c1S(=O)(=O)Nc1ccc2c(c1)CC(=O)N([C@@H](C)CO)C[C@@H](C)[C@H](CN(C)C(=O)Nc1ccc(F)cc1)O2 -0.469%
C[C@@H]1CN([C@H](C)CO)C(=O)CCCn2cc(nn2)CO[C@H]1CN(C)C(=O)Nc1cccc2ccccc12 -3.4%
C[C@@H]1CN([C@H](C)CO)C(=O)c2cc(NC(=O)Nc3ccccc3)ccc2O[C@@H](C)CCCCO[C@H]1CN(C)S(=O)(=O)c1ccc(F)cc1 4.18%
C[C@H]1CCCCO[C@H](CN(C)Cc2ccc(C(=O)O)cc2)[C@@H](C)CN([C@@H](C)CO)C(=O)c2cc(NC(=O)Nc3ccc(F)cc3)ccc2O1 5.7%
C[C@H](CO)N1C[C@H](C)[C@H](CN(C)C(=O)Nc2cccc3ccccc23)OCCCC[C@H](C)Oc2ccc(NC(=O)c3ccncc3)cc2C1=O 0.239%
C[C@H](CO)N1C[C@H](C)[C@H](CN(C)Cc2ccc3c(c2)OCO3)Oc2ccc(NC(=O)CCC(F)(F)F)cc2CC1=O 0.912%
C[C@H]1CCCCO[C@H](CN(C)C(=O)CCC(F)(F)F)[C@@H](C)CN([C@@H](C)CO)C(=O)c2cc(NC(=O)CCC(F)(F)F)ccc2O1 4.31%
C[C@@H]1CN([C@@H](C)CO)C(=O)Cc2cc(NS(=O)(=O)c3cn(C)cn3)ccc2O[C@H]1CN(C)S(=O)(=O)c1ccc(Cl)cc1 -7.4%
C[C@H](CO)N1C[C@H](C)[C@@H](CN(C)C(=O)Nc2cccc3ccccc23)Oc2ccc(NC(=O)NC3CCCCC3)cc2CC1=O -2.7%
CC(C)NC(=O)N(C)C[C@@H]1OCCCC[C@H](C)Oc2ccc(NC(=O)CCC(F)(F)F)cc2C(=O)N([C@@H](C)CO)C[C@H]1C -1.88%
C[C@H]1CN([C@@H](C)CO)C(=O)CCCn2nncc2CO[C@H]1CN(C)C(=O)Nc1ccccc1F 0.229%
COc1ccc(NC(=O)N(C)C[C@@H]2Oc3ncc(C#Cc4ccccc4)cc3C(=O)N([C@H](C)CO)C[C@@H]2C)cc1 2.4%
C[C@H]1CN([C@@H](C)CO)C(=O)c2cccc(NC(=O)c3ccc(-c4nccs4)cc3)c2O[C@@H]1CN(C)C(=O)Nc1ccccc1 0.856%
Cc1noc(C)c1S(=O)(=O)Nc1ccc2c(c1)CC(=O)N([C@H](C)CO)C[C@H](C)[C@H](CN(C)C(=O)Nc1cccc3ccccc13)O2 5.9%
Cc1noc(C)c1NC(=O)N(C)C[C@@H]1Oc2ccc(NC(=O)C3CC3)cc2CC(=O)N([C@@H](C)CO)C[C@H]1C 3.34%
COc1ccc(S(=O)(=O)N(C)C[C@H]2Oc3ccc(NC(=O)Nc4ccc(C(F)(F)F)cc4)cc3CC(=O)N([C@@H](C)CO)C[C@@H]2C)cc1 3.32%
COc1ccc(NC(=O)Nc2ccc3c(c2)C(=O)N([C@@H](C)CO)C[C@H](C)[C@@H](CN(C)S(=O)(=O)c2cn(C)cn2)O3)cc1 1.4%
Cc1noc(C)c1NC(=O)N(C)C[C@H]1Oc2ccc(NC(=O)Cc3ccccc3)cc2C(=O)N([C@H](C)CO)C[C@H]1C 4.11%
C[C@H](CO)N1C[C@H](C)[C@H](CN(C)Cc2ccncc2)OCCCC[C@H](C)Oc2ccc(NC(=O)CCCN(C)C)cc2C1=O 1.3%
C[C@@H]1CN([C@@H](C)CO)C(=O)Cc2cc(NC(=O)c3ccncc3)ccc2O[C@@H]1CN(C)C(=O)Nc1cccc2ccccc12 2.94%
C[C@@H]1CN([C@H](C)CO)C(=O)CCCn2cc(nn2)CO[C@@H]1CN(C)C(=O)Nc1ccc(N2CCCCC2)cc1 10.6%
COc1ccc(CN(C)C[C@H]2Oc3ccc(NC(=O)Nc4ccc(C(F)(F)F)cc4)cc3C(=O)N([C@H](C)CO)C[C@H]2C)cc1 -1.47%
C[C@@H]1CCCCO[C@@H](CN(C)C(=O)CCC(F)(F)F)[C@H](C)CN([C@@H](C)CO)C(=O)c2cc(NC(=O)CCC(F)(F)F)ccc2O1 -1.98%
C[C@@H]1CCCCO[C@@H](CN(C)Cc2ccccc2)[C@@H](C)CN([C@H](C)CO)C(=O)c2cc(N(C)C)ccc2O1 -4.07%
CC(C)NC(=O)Nc1ccc2c(c1)C(=O)N([C@H](C)CO)C[C@H](C)[C@@H](CN(C)Cc1ccc(C(=O)O)cc1)OCCCC[C@@H](C)O2 2.11%
CC(C)NC(=O)Nc1ccc2c(c1)C(=O)N([C@@H](C)CO)C[C@@H](C)[C@@H](CN(C)C)OCCCC[C@H](C)O2 -4.5%
Cc1noc(C)c1NC(=O)N(C)C[C@@H]1Oc2c(NC(=O)c3ccc(-c4nccs4)cc3)cccc2C(=O)N([C@@H](C)CO)C[C@@H]1C -3.18%
C[C@@H]1CCCCO[C@@H](CN(C)C(=O)CCC(F)(F)F)[C@@H](C)CN([C@@H](C)CO)C(=O)c2cc(NS(=O)(=O)c3cccs3)ccc2O1 5.99%
C[C@H](CO)N1C[C@H](C)[C@H](CN(C)Cc2ccc3c(c2)OCO3)Oc2ccc(NC(=O)Nc3ccc(F)cc3)cc2CC1=O 1.05%
C[C@@H]1CCCCO[C@@H](CN(C)S(=O)(=O)c2cn(C)cn2)[C@H](C)CN([C@@H](C)CO)C(=O)c2cc(NC(=O)c3ccccc3)ccc2O1 1.13%
CNC[C@H]1Oc2ccc(NC(=O)NC(C)C)cc2CC(=O)N([C@H](C)CO)C[C@H]1C -4.07%
C[C@@H]1CN([C@H](C)CO)C(=O)c2cc(NC(=O)c3ccncc3)ccc2O[C@@H]1CN(C)C 0.131%
C[C@@H]1CN([C@H](C)CO)C(=O)c2cc(NC(=O)C3CC3)ccc2O[C@H]1CN(C)Cc1ccc(Cl)c(Cl)c1 0.993%
C[C@@H]1CCCCO[C@H](CN(C)C(=O)C2CCCCC2)[C@H](C)CN([C@H](C)CO)C(=O)c2cc(NC(=O)Nc3ccccc3)ccc2O1 1.96%
Cc1noc(C)c1NC(=O)Nc1ccc2c(c1)C(=O)N([C@@H](C)CO)C[C@@H](C)[C@@H](CN(C)C(=O)CCCN(C)C)OCCCC[C@@H](C)O2 -4.32%
CNC[C@H]1Oc2ccc(NS(=O)(=O)c3cccs3)cc2CC(=O)N([C@H](C)CO)C[C@H]1C -0.195%
C[C@H](CO)N1C[C@H](C)[C@@H](CN(C)Cc2ccc(Cl)c(Cl)c2)Oc2c(NS(=O)(=O)c3cccs3)cccc2C1=O 3.33%
COc1ccccc1CN(C)C[C@H]1OCc2cn(nn2)CCCC(=O)N([C@H](C)CO)C[C@H]1C 3.38%
Cc1noc(C)c1NC(=O)N(C)C[C@@H]1Oc2ccc(NC(=O)Cc3ccccc3)cc2C(=O)N([C@@H](C)CO)C[C@H]1C 6.07%
C[C@H](CO)N1C[C@H](C)[C@H](CN(C)C(=O)OCc2ccccc2)OCc2cn(nn2)CCCC1=O 1.83%
C[C@@H]1CN([C@@H](C)CO)C(=O)c2cc(NC(=O)Nc3cccc4ccccc34)ccc2O[C@H]1CN(C)C(=O)Nc1cccc2ccccc12 -2.16%
C[C@H](CO)N1C[C@H](C)[C@H](CN(C)C(=O)c2ccncc2)OCCCC[C@H](C)Oc2ccc(NS(=O)(=O)c3ccccc3)cc2C1=O -1.72%
CC(C)NC(=O)N(C)C[C@H]1Oc2ccc(N(C)C)cc2CC(=O)N([C@H](C)CO)C[C@@H]1C 0.831%
C[C@@H]1CN([C@H](C)CO)C(=O)c2cc(NS(=O)(=O)c3cn(C)cn3)ccc2O[C@H]1CN(C)C(=O)Nc1ccc2c(c1)OCO2 0.416%
C[C@@H]1CCCCO[C@@H](CN(C)S(C)(=O)=O)[C@H](C)CN([C@H](C)CO)C(=O)c2cc(NS(=O)(=O)c3ccccc3)ccc2O1 -0.778%
COC(=O)N(C)C[C@@H]1OCc2cn(nn2)CCCC(=O)N([C@@H](C)CO)C[C@@H]1C 2.64%
C[C@H]1CN([C@@H](C)CO)C(=O)Cc2cc(NS(=O)(=O)c3ccccc3)ccc2O[C@@H]1CN(C)Cc1ccc2c(c1)OCO2 0.885%
C[C@@H]1CN([C@H](C)CO)C(=O)c2cccc(NS(=O)(=O)c3ccc(Cl)cc3)c2O[C@@H]1CN(C)C -2.17%
C[C@H]1CN([C@@H](C)CO)C(=O)c2cccc(NC(=O)c3ccc(-c4nccs4)cc3)c2O[C@H]1CN(C)CC1CC1 1.58%
COc1ccc(NC(=O)Nc2ccc3c(c2)C(=O)N([C@@H](C)CO)C[C@@H](C)[C@H](CN(C)Cc2ccc(C(=O)O)cc2)O3)cc1 0.138%
CNC[C@H]1OCCCC[C@H](C)Oc2ccc(NS(=O)(=O)c3cccs3)cc2C(=O)N([C@@H](C)CO)C[C@@H]1C 1.28%
